Hits are enriched below; roughly 11% of the tested compounds scored in any of these assays.
RORg inh – ROR gamma (mouse) transcription inhibition. actives 5.4% (n = 310,000). Drosophila S2 Gal4-RORgamma UAS-luciferase reporter, 20 h. Potency, µM (titrated, usually from 53.6 µM), for inactives: top-dose activity change, negative = inhibition, usual class: inhibitors. AID 2551; note: potency is the fitted concentration of half-maximal effect; % is set by controls: 0 for no effect and ±100 for the full control effect; nearly all actives have a fitted effect of over 60% in size
Target sequence (P51450 whole entry, looked up, the tested form may be a part): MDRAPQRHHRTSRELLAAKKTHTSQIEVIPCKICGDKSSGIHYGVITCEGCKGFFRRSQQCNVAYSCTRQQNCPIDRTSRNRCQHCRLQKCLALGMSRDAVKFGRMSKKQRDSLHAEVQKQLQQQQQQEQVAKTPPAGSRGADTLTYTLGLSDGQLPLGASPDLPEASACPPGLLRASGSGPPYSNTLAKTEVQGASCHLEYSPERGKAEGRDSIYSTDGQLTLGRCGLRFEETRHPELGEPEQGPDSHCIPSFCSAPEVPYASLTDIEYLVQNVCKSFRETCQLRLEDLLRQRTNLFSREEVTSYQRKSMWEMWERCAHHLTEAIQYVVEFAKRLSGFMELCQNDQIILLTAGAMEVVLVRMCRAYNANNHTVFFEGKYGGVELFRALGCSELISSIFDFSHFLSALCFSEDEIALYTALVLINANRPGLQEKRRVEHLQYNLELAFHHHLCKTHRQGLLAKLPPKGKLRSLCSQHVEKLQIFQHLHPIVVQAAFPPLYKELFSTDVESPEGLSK
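Stably transfected Drosophila Schneider cells are the test system, with ROR gamma fused to Gal4 and luciferase under UAS control; luminescence is read after 20 hr of 700 uM copper sulfate induction at ambient temperature.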
VP16 counter – counter-screen for ROR gamma inhibitors: Gal4-VP16 reporter | actives 3.5% (n = 310,000) | Drosophila S2 Gal4-VP16 UAS-luciferase, luminescence, 20 h | Potency, µM (titrated, usually from 53.6 µM), without a hit: at the highest dose activity, negative = inhibition, most hits filed as inhibitors;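 note: Gal4-VP16 expression switched on by copper sulfate through the metallothionein promoter; potency is the fitted concentration of half-maximal effect; % is set by controls: 0 for no effect and ±100 for the full control effect; nearly all actives have a fitted effect of over 50% in size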
SW480 rereplic – inducers of DNA re-replication in SW480 colon cancer cells | SW480 DNA re-replication, Hoechst DNA content imaging, 48 h | Potency, µM (top dose mostly 46.1 µM), for the others: top-dose re-replication activation, most hits filed as activators | AID 624297 | actives 1.8% (n = 340,000); note: potency is the fitted concentration of half-maximal effect; % of control where 0% means no effect; nearly all actives have a fitted effect of over 55% in size
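Hoechst fluorescence of nuclei (405 nm excitation, 500-530 nm emission) measured by plate-scanning imager after 48 hr compound exposure at 37 C; re-replication scored as increased number of nuclei with elevated intensity.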
IL-1B inflam inh – inflammasome signaling inhibition, IL-1 beta readout. THP-1 LPS/ATP IL-1B secretion, AlphaLISA, 16 h; stronger effect = lower value. activity change, % at 57.5 µM. actives 4.7% (n = 360,000). AID 743279; in the data active = activity change below about -50%; inconclusive = mostly about -30% to -49%; note: % is set by controls: 0 for no effect and ±100 for the full control effect
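Secreted IL-1B measured by AlphaLISA bead assay after 16 h compound exposure of THP-1 cells; compounds (final up to 57.5 uM) added 1 h before LPS (250 ng/mL) and ATP (1.25 mM) stimulation; lower signal means less secretion.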
MCF10A rerep – inducers of DNA re-replication in MCF 10A breast cells; actives 2.9% (n = 350,000); MCF 10A DNA re-replication, Hoechst nuclear intensity, 48 h; AID 624296; Potency, µM (highest dose often 46.1 µM), inactives show at the top dose activity, positive = re-replication, actives largely listed as activators; note: potency is the fitted concentration of half-maximal effect; % of control where 0% means no effect; nearly all actives have a fitted effect of over 50% in size
* hit, by the source's call; [ ] = dose if it differs, or a comment. Unless noted, calls come from the whole dose curve; as a rule, active = well fitted curve in the direction sought with a large enough effect; inconclusive = small, poorly fitted or top-dose-only effect, or another doubt; inactive = no such curve, though single readings can be large; an effect the other way counts as inactive or inconclusive.

`O=c1c(O)c(-c2ccc(O)c(O)c2)oc2cc(O)ccc12` gave RORg inh -0.7%, VP16 counter -14.2%, SW480 rereplic 10.2%, IL-1B inflam inh -83.5* and MCF10A rerep inconclusive.
`CN(C(=O)c1ccccc1-c1ncc[nH]1)C1CCCN(Cc2ccccc2F)C1` (stereo unspecified) gave RORg inh -6.1%, VP16 counter -2.5%, SW480 rereplic 16.0%, IL-1B inflam inh -16.2 and MCF10A rerep 1.5%.
For c1ccc(CNc2ncnc3c2ncn3C2CCCCO2)cc1 (stereo unspecified) the results were RORg inh inconclusive, VP16 counter 11.4%, SW480 rereplic 29.2%, IL-1B inflam inh 2.7 and MCF10A rerep 16.4µM*.
Screening O=C(CNC(=O)c1cccs1)OCc1ccc(Cl)cc1 returned RORg inh 23.1%, VP16 counter -5.1%, SW480 rereplic -67.0%, IL-1B inflam inh 9.5 and MCF10A rerep -35.2%.
For CN(C)CCCC1Sc2ccccc2Sc2ccccc21 (stereo unspecified) the results were SW480 rereplic inconclusive, IL-1B inflam inh -66.1* and MCF10A rerep 8.7%.
For Nc1ccc(Oc2ccccc2-c2ccccc2)cc1 the results were SW480 rereplic -90.1%, IL-1B inflam inh -56.8* and MCF10A rerep 4.8%.
Screening NS(=O)(=O)c1ccc(N/N=C2/CCCCC2C2CCCCC2)c([N+](=O)[O-])c1 (stereo unspecified) returned RORg inh 17.8%, VP16 counter inconclusive, SW480 rereplic inconclusive, IL-1B inflam inh -112.1* and MCF10A rerep 11.6µM*.
Screening O=C(NNC1=NCCC1)c1ccc(Br)cc1 returned RORg inh 5.62µM*, VP16 counter 6.31µM*, SW480 rereplic -3.2%, IL-1B inflam inh 19.9 and MCF10A rerep 2.1%.
Cc1cc(/C=C2\NC(=S)N(C)C2=O)ccc1N1CCCC1 was read as RORg inh 3.55µM*, VP16 counter inconclusive, SW480 rereplic 17.0%, IL-1B inflam inh -8.1 and MCF10A rerep 1.8%.
CCCCCN(C(=O)CCC(=O)OCc1cccc(C(F)(F)F)c1)c1c(N)n(CCCC)c(=O)[nH]c1=O was read as RORg inh 29.6%, VP16 counter -13.7%, SW480 rereplic inconclusive, IL-1B inflam inh -3.6 and MCF10A rerep 17.0%.
CCOc1ccc(C(C#N)N2CCOCC2)cc1OC (stereo unspecified) was read as RORg inh 30.2%, VP16 counter -5.6%, SW480 rereplic -4.6%, IL-1B inflam inh 13.2 and MCF10A rerep 3.7%.
For Fc1ccc(CN2CCN(C(c3ccccc3)c3ccccc3)CC2)cc1 the results were RORg inh 22.0%, VP16 counter -24.6%, SW480 rereplic 21.3%, IL-1B inflam inh 4.3 and MCF10A rerep 11.5%.
For O=C(OC(C(=O)Nc1ccc(Cl)cc1C(F)(F)F)c1ccccc1)c1c(Cl)cccc1Cl (stereo unspecified) the results were RORg inh -9.2%[10 µM], VP16 counter -12.7%, SW480 rereplic 2.8%, IL-1B inflam inh 0.0 and MCF10A rerep 5.8µM*.
`COc1cc(/C=N/NC(=O)c2ccccc2)ccc1O` gave RORg inh -16.2%, VP16 counter 2.3%, SW480 rereplic 1.4%, IL-1B inflam inh 0.1 and MCF10A rerep 9.6%.
`CCn1c(C)c(/C=N/Nc2nc3ccccc3s2)c2ccccc21` gave RORg inh 5.01µM*, VP16 counter inconclusive, SW480 rereplic inconclusive, IL-1B inflam inh inconclusive and MCF10A rerep 10.7%.
CC(C)NC(=O)C1(C)CSCC(=O)N1Cc1cccc(F)c1 (stereo unspecified) was read as IL-1B inflam inh 0.0.
`C[C@@]12C(=O)Nc3ccc(Cl)cc3C(=O)N1[C@H]1c3cc(Br)ccc3OC[C@@H]1[C@@H]2c1ccccc1` gave SW480 rereplic 16.4µM*, IL-1B inflam inh -28.4 and MCF10A rerep 1.3%.
`Cc1ccn2c(=O)nc(SCC(=O)NC3CCCC3)nc2c1` gave SW480 rereplic 2.6%, IL-1B inflam inh -1.1 and MCF10A rerep 19.9%.

High-throughput results (PubChem BioAssay)
